From PubChem BioAssay AID933 (National Center for Advancing Translational Sciences (NCATS), 2007)
Inconclusive results are not listed. Active and inactive are the calls of the source. Calls follow the shape of the dose curve; as a rule, active = well fitted activation curve with a large enough effect in the signal ratio, with a control signal flat; inconclusive = small, poorly fitted or top-dose-only effect, or a change in a side signal; inactive = flat fitted curve, though single readings scatter; the % refers to the signal ratio.

Molecular target: Thyrotropin receptor (Homo sapiens) (UniProt P16473)
Test: Secondary Concentration-Response Assay for Agonists of the Thyroid Stimulating Hormone Receptor: HTRF Activity Detection;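 as to activation: HEK 293 cells stably expressing human TSHR with RO 20-1724 phosphodiesterase inhibitor; % of control where 0% means no effect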
Settings: HEK293-TSHR cells, cAMP HTRF ratio, 30 min; series mostly up to 91.7 µM; activation: at the top concentration
Method in brief: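 Orthogonal confirmation in a separate TSHR-transfected HEK 293 line: cells in medium with 10 % FCS and 100 uM RO 20-1724 got compound for 30 min at room temperature. cAMP was measured by HTRF (d2-cAMP/anti-cAMP antibody), 615/660 nm emission.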
Potency is read from the fitted curve at half-maximal effect.

Chain of Thyrotropin receptor (Homo sapiens) (P16473 whole entry, looked up): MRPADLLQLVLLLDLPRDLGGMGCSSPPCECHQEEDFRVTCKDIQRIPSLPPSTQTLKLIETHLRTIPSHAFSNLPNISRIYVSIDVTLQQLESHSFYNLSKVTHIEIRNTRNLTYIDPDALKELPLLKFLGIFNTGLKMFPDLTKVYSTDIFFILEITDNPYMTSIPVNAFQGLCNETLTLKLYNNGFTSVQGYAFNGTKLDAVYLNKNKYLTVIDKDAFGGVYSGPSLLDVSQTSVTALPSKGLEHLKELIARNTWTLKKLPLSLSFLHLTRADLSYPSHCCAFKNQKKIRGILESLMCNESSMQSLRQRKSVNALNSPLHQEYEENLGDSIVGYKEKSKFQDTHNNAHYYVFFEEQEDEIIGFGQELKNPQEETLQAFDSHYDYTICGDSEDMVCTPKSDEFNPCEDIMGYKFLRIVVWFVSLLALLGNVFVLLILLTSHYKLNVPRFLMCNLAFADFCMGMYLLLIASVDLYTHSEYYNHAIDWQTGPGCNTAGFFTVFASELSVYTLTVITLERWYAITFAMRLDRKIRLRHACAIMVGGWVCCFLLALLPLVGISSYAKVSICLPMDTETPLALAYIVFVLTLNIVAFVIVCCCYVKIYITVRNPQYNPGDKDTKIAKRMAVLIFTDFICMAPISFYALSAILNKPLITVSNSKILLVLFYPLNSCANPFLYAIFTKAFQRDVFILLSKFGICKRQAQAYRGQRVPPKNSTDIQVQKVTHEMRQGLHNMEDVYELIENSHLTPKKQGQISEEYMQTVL

Potency, active:
COc1ccc(C2Nc3ccccc3C(=O)N2Cc2ccc(Cl)cc2)cc1COc1ccc(NC(C)=O)cc1 (stereo not given) 3.16 µM
COc1ccc(CN(Cc2ccccc2)C(=O)c2ccc(O)cc2)cc1COc1ccc(NC(C)=O)cc1 28.2 µM

Potency, inactive:
COc1ccc(C2Nc3ccccc3C(=O)N2Cc2ccco2)cc1 (stereo not given)
O=C1c2ccccc2NC(c2ccccc2)N1Cc1ccco1 (stereo not given)

activation, inactive:
CC(=O)Nc1ccc(S(=O)(=O)N(C)c2ccccc2)cc1 -0.796% [at 0.00035 µM]
COc1ccc(C2Nc3ccccc3C(=O)N2Cc2ccco2)cc1COc1c(C)cccc1C (stereo not given) 1.67%
O=C1C2C3CCCC3=C3CCCC3C2C(=O)N1c1ccc(F)cc1 (stereo not given) 3.38%
COc1ccc(C=O)cc1COc1ccc(NC(C)=O)cc1 4.44%
COc1ccc(N2C(=O)c3ccccc3NC2c2ccc(OC)c(CSc3ccccn3)c2)cc1 (stereo not given) 0.621%
O=C1c2ccccc2NC(c2c(Cl)cccc2Cl)N1Cc1ccccc1 (stereo not given) 1.83%
COc1ccc(C2Nc3ccccc3C(=O)N2Cc2ccccc2)cc1COc1cccc(C(F)(F)F)c1 (stereo not given) 6.58%
Brc1ccc(Oc2nnnn2-c2ccccc2)cc1 -1.07% [at 0.00035 µM]
COc1cc(C2Nc3ccccc3C(=O)N2c2ccc3c(c2)OCCO3)ccc1OCC(C)C (stereo not given) 1%
CCOC(=O)COc1c(OC)cc(Cl)cc1C1Nc2ccccc2C(=O)N1c1cccc(C)c1 (stereo not given) 0.521%
O=c1c2ccccc2nc(-c2ccccc2O)n1Cc1ccccc1 4.17%
CCCN1C(=O)c2ccccc2NC1c1ccc(OC)cc1OC (stereo not given) 3.69%
COc1ccc(O)c(-c2nc3ccccc3c(=O)n2Cc2ccccc2)c1 10.9%
Cc1cc(=O)[nH]c(SCCOc2ccc3c(c2)CCC3)n1 0.323% [at 0.00035 µM]
COc1ccc(-c2cc(C(F)(F)F)nc(SCCC(=O)N3CCOCC3)n2)cc1 0.123% [at 0.00035 µM]
Cc1cc(-n2c(C)cc(C(=O)CSc3nnnn3-c3ccc(Cl)cc3)c2C)no1 1.18% [at 0.00035 µM]
COc1ccc(C(=O)N(Cc2ccco2)Cc2cccs2)cc1 4.57%
CCOc1cc(C2Nc3ccccc3C(=O)N2Cc2ccco2)ccc1O (stereo not given) 2.52%
Cc1onc(-c2ccccc2Cl)c1C(=O)Nc1ccc(-n2nncc2-c2ccco2)cc1 0.344% [at 0.00035 µM]
CCOc1cc(C2Nc3ccccc3C(=O)N2c2ccccc2)ccc1O (stereo not given) 1.67%
CC(C)CC(=O)Nc1cccc(-c2cn3ccsc3n2)c1 0.105% [at 0.00035 µM]
CC(=O)Nc1ccc(OCc2cccc(-c3nc4ccccc4c(=O)n3Cc3ccco3)c2)cc1 6.74%
COc1cc(C2Nc3ccccc3C(=O)N2Cc2ccco2)cc(OC)c1OC (stereo not given) 2.24%
COC(=O)c1cc(NC2c3ccccc3C(=O)N2c2cccnc2)cc(C(=O)OC)c1 (stereo not given) -0.103% [at 0.00035 µM]
CS(=O)(=O)N1CCN(C(=O)c2cc(-c3cccs3)nc3ccccc23)CC1 0.0393% [at 0.00035 µM]
COc1ccc(C2Nc3ccccc3C(=O)N2c2ccccc2F)cc1COc1ccc(NC(C)=O)cc1 (stereo not given) 11.4%
CCC(=O)Nc1ccc(OCc2cc(C3Nc4ccccc4C(=O)N3Cc3ccccc3)ccc2OC)cc1 (stereo not given) 28%
COc1ccc(C2Nc3ccccc3C(=O)N2Cc2ccco2)cc1COc1ccc(N)cc1 (stereo not given) 30.9%
O=C(c1ccc(Br)o1)N(Cc1ccccc1)c1ccccn1 0.801% [at 0.00035 µM]
COc1cccc(OCc2cc(C3Nc4ccccc4C(=O)N3Cc3ccccc3)ccc2OC)c1 (stereo not given) 1.17%
O=C1c2ccccc2NC(c2ccc(Cl)cc2Cl)N1Cc1ccccc1 (stereo not given) 1.15%
